# Bioassay records deposited in PubChem BioAssay by National Center for Advancing Translational Sciences (NCATS).
# Pf Dd2 inh: qHTS Primary assay for Inhibitors of Plasmodium falciparum Dd2 growth in vitro; P. falciparum Dd2 growth, SYBR Green, 72 h; Potency, µM (titrated, usually from 28.9 µM), inactives show at the highest dose activity, negative = inhibition, usual class: inhibitors; hit rate 4.3% among 120,000; active = well fitted inhibition curve with a large enough effect;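 also: plate controls were DMSO vehicle for no effect and reference drug for full effect; nearly all actives have a fitted effect of over 65% in size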
#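 Infected erythrocytes (Dd2, 0.3% parasitemia, 2.5% hematocrit final) are added to compound in RPMI-1640/Albumax II medium, grown 72 h at 37C in low oxygen, then lysed with saponin/Triton-X containing SYBR Green and read by fluorescence.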
# The depositor's hits bear a star; i = inactive; [ ] = another dose, or the depositor's remark. Shown is part of a subset that was picked to be rich in hits. Potency is read from the fitted curve at half-maximal effect.
SMILES,Pf Dd2 inh
O=C(Nc1ccc(-c2nnc3n2CCCC3)cc1)c1cc(F)ccc1F,i
Cc1ccc(NC(=O)c2nc(S(C)(=O)=O)ncc2N(Cc2ccco2)Cc2cccs2)c(C)c1,-8%
Cn1ncc(N2CCCC(CC(=O)Nc3ccc(F)c(F)c3)C2)cc1=O (centres undefined),-18%
COc1ccc(S(=O)(=O)N2CCc3nnc([C@@H]4C[C@@H](O)CN4C)n3CC2)cc1,3%
CS(=O)(=O)NC1CCN(c2cc(C3CC(N)C3)nc(N)n2)CC1 (centres undefined),0%
O=C(c1ccc(F)cc1)n1nc(-c2ccccc2)nc1NCc1ccco1,32%
C1=C(c2cc(-c3cccc4cn[nH]c34)cn3cncc23)CCOC1,i
Cc1ccc(C)c(-c2cc3c(=O)n(CCNC(=O)c4ccc5ccccc5n4)ccn3n2)c1,i
Cn1cc(S(=O)(=O)N2CCCCCC2)cc1C(=O)NCc1ccc(F)cc1,-5%
Cc1cnc(C2CCC2)n1CC1CCN(C(=O)Cc2cccnc2)CC1,4%
Cc1ccc(-n2c(C3CCN(C(=O)COc4ccc(F)cc4)CC3)n[nH]c2=O)cc1,-15%
O=C(Cc1c(F)cccc1Cl)N1CCc2n[nH]c(=O)n2CC1,32%
COCCn1c(=O)[nH]c2cc(C(=O)N3CCN(c4ccccc4)CC3)ccc2c1=O,-5%
Cc1cc(C)c(C(=O)N(CC2CCN(C3Cc4ccccc4C3)CC2)CC2CCCO2)o1 (centres undefined),i
CNC(=O)Nc1ccc(C2(C(=O)Nc3ccc4c(c3)CCC4)CCC2)cc1,0%
O=C(O)C1=NOC2CN([S+](=O)([O-])C3CCCC3)CC12 (centres undefined),23%[44.1 µM]
C=CCn1c(-c2ccc(F)cc2)cn2cc(C(=O)N(C)CCO)nc2c1=O,-11%
Cc1ccc(CNC(=O)CCC[C@@H]2[C@H]3CCCN4CCC[C@@H](CN2Cc2ccccc2)[C@@H]34)o1,3.5µM*
COc1ccc(-c2cc3ccc(O)c(CN4CCCC4)c3oc2=O)cc1OC,4µM*
CC(=O)NC1(C)CCN(Cc2cccc(-c3cccc(Cl)c3)c2)C1 (centres undefined),-14%[44.1 µM]
CC(=O)N1CCN(C(=O)C[C@@H]2c3nc(NC(=O)C(C)(C)C)sc3C[C@@H]3[C@](C)(CO)[C@H](O)CC[C@]32C)CC1,-14%
CCOc1ccc(-c2nnc(SCC(=O)NCCc3ccc(OC)c(OC)c3)nc2-c2ccc(OCC)cc2)cc1,-26%
CC(C)Cc1nc(NC(=O)C[C@H]2NC(=O)c3ccccc3NC2=O)n[nH]1,-6%
CCCS(=O)(=O)N1C[C@@H](Oc2ccccc2)C[C@@H]1C(=O)NC,-4%
COC[C@@H]1CN(c2cnccn2)C[C@H]1C(=O)N1CCc2ccccc2C1,i
SMILES,Pf Dd2 inh
O=C(Nc1ccc(F)cc1)c1ccc2c(c1)OCCN(CCC(F)(F)F)C2,i
COc1cccc(OCc2nc(C(=O)N3CC4C[C@@H]5CC3C[C@H](C4)C5)co2)c1,10µM*
CCOC(=O)c1c(NC(=O)c2ccc(S(=O)(=O)N3CCC(C)CC3)cc2)sc2c1CCN(CC)C2,8.9µM*
CC1(C)CC(NC(=O)c2cc(Cn3cnc4ccccc43)[nH]n2)CC(C)(C)N1,-4%
Cc1ccc(CN2CCCC3(CN[S+](=O)([O-])c4ccccc4N3)C2)cc1 (centres undefined),-27%
Cc1ccc(CNC(=O)c2cc(S(=O)(=O)N3CCCCC3)cn2C)cc1,-21%
CN(C)c1cccc(C(=O)N2CCC[C@H]2c2nc(-c3ccc(F)cc3)no2)c1,17%
Cc1ccc(CN2CCn3nnc(CCC(=O)NCc4ccccc4)c3C2)o1,-16%
CCOc1ccc(-n2c(-c3ccc(OC)cc3)cc3c2CC(C)(C)CC3=O)cc1,10%
COc1cccc(NC(=O)c2sc3nc(C)c(C(=O)Nc4ccc(C)cc4C)c(-c4ccc(Br)cc4)c3c2N)c1,8.9µM*
CO[C@H]1C(=O)N(C2CCN(C(=O)c3cnn(C)c3)CC2)[C@H]1c1ccncc1,14%
O=C(N[C@@H]1[C@@H](Cc2ccccc2)[C@H]2OCC[C@@H]12)N1CCOCC1,-18%
Clc1ccccc1C1Cn2cnc(-c3nc(-c4ccncc4)no3)c2CO1 (centres undefined),5.6µM*
Cc1cccc(OCC(=O)Nc2nc3c(s2)CC(C(C)(C)C)CC3)c1C (centres undefined),16%
O=c1c2[nH]c3ccccc3c2nc(SCc2ccccc2F)n1-c1ccc(F)cc1,33%
C=CCC1(C(=O)O)CCCN(Cc2cc3c(cc2OC)OCO3)C1 (centres undefined),-12%
Cn1ccnc1C(=O)N1CCC(Oc2cccc(F)c2)C1 (centres undefined),7.9µM*
COc1cccc(CNC(=O)C2CCN(S(=O)(=O)c3c(C)noc3/C=C/c3cccs3)CC2)c1,6.3µM*
CCc1ccc(NC(=O)c2cc(S(=O)(=O)N3CCCCC3)c[nH]2)cc1,10%
O=C(NC1CC1)C1CCN(C(=O)N2CC3CC(C2)[C@H]2CCCC(=O)N2C3)CC1 (some centres undefined),-12%
O=C(c1ccc2cccc(F)c2n1)N1CCN(C(=O)C2CCCCC2)CC1,3%
Cc1ccc(CN2CCn3c(nnc3[C@@H]3C[C@@H](O)CN3C)C2)s1,2%
NC(=O)Cn1ccc2cc(OCC3CCN(C(=O)COc4ccccc4)CC3)cnc21,-32%[44.1 µM]
COCCCNC(=O)CSc1nc2cc(OC)c(OC)cc2c2nc(-c3ccccc3)nn12,-22%
CCCNC(=O)N1CCC(c2noc(COc3ccc(C)cc3)n2)CC1,8.9µM*
SMILES,Pf Dd2 inh
Cc1ccc(C)c(CN2C(=O)c3ccccc3S(=O)c3ccc(C(=O)NCc4ccccc4Cl)cc32)c1 (centres undefined),-7%
Cc1noc(C)c1-c1cc2cc(CO)oc2c(NCC2CCOCC2)n1,i
Cc1nn2c(c1-c1ccccc1C(C)C)N(Cc1ccc(C(=O)O)cc1)CCC2,-10%[44.1 µM]
O=C(O)CCC(=O)N1Cc2ccccc2CC2(CCCN(CCc3ccccc3)C2)C1 (centres undefined),9%
Cc1cccc(C)c1NC(=O)c1ccc2c(c1)nnn2C1CCCC1,10%
O=C(Cc1ccccc1F)Nc1ccc2c(N3CCCCC3)ncnc2c1,13µM*
COc1cccc(C(=O)N2CCCCC2c2n[nH]c(C)n2)c1 (centres undefined),-14%
Cc1nccn1CC1CCN(C(=O)c2cn(C3CCC(N)CC3)nn2)CC1 (centres undefined),-1%
Cc1ccc(C(=O)N2CCC3(CC2)CC(N2CCN(CC(C)C)CC2)CCO3)s1 (centres undefined),i
CCCCNC(=O)CC1N=C2c3ccccc3N=C(SCC(=O)NCc3ccccc3Cl)N2C1=O (centres undefined),10µM*
CCOC(=O)c1c(NC(=O)CSc2cn(CCNC(=O)c3ccccc3OC)c3ccccc23)sc2c1CCC2,11µM*
CS(=O)(=O)N1CCOc2ccc(CCC(=O)N3CCC(C(N)=O)CC3)cc2C1,21%
COc1ccc(-c2noc(N3CCC(C(=O)Nc4ccc(F)cc4Cl)CC3)n2)cc1,38%
CC(C)CNC(=O)c1cc(C2CC2)nc2c1c(C1CCCN1)nn2C (centres undefined),0%
O=C(NCCc1ccncc1)C1c2ccccc2C(=O)N(Cc2ccccc2)C12CCCC2 (centres undefined),-29%
CCCS(=O)(=O)NCCc1ncc(C)n1Cc1ccccc1,-18%
CCOc1ccc(-c2nc(C3CC(=O)N(c4ccc(OC)cc4)C3)no2)cc1 (centres undefined),-26%
COc1ccc(C(=O)N[C@@H]2CN(c3ncccn3)C[C@H]2CN(C)C)cc1OC,22%
O=C1[C@H]2CN(Cc3cccc(F)c3)C[C@H]2C(=O)N1Cc1ccc2c(c1)OCO2,i
